42 molecules from PubChem BioAssay (NCATS) can be followed below.

Results filed as inconclusive are left out. Entries that show only a call come without a potency. The source made the active and inactive calls. The call rests on the fitted dose curve; in most records, active means well fitted curve in the direction sought with a large enough effect; inconclusive means small, poorly fitted or top-dose-only effect, or another doubt; inactive means no such curve, though single readings can be large; an effect the other way counts as inactive or inconclusive.

Assay [1] deals with Furin (Homo sapiens) (UniProt P09958). Put plainly: Furin counterscreen qHTS for Zika virus inhibitors (AID 1347149).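 Further: purified recombinant full-length human furin enzyme at 5 nM; fluorescence gain from furin cutting a BOC-RVRR-AMC peptide substrate over 15 min; top concentration of the series differs between compounds; nearly all actives have a fitted effect of over 70% in size.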 Summed up:
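Counterscreen measures cleavage of 2 microM BOC-RVRR-AMC, below its ~15 microM Km, by 5 nM full-length human furin at pH 7.0 after a 15-min compound preincubation. Inhibition derives from the 15-min fluorescence increase at 37C.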
In general terms: The purpose of a counterscreen is to sort out artefacts and off-target activity.

For assay [2], the system named is Zika virus NS2B-NS3 protease (unlinked). As to the kind of experiment: Optimization of GU AMC qHTS for Zika virus inhibitors: Unlinked NS2B-NS3 protease assay (AID 1347151). Further: series mostly up to about 52 µM; nearly all actives have a fitted effect of over 80% in size. An outline of the steps: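 Fluorescence gain (340/450 nm) over 15 min at room temperature, ~20% conversion, gave percent inhibition fitted to a 4-parameter Hill equation; enzyme was unlinked NS2B-NS3 (25 nM final), pH 8.0 Tris buffer.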
Background: In qHTS, concentration-response curves come from the screen itself.

For assay [3], the system named is Zika virus NS2B-NS3 protease. Put plainly: Primary screen GU AMC qHTS for Zika virus inhibitors (AID 1347154). Further: nearly all actives have a fitted effect of over 70% in size. Summed up: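 Unlinked Zika NS2B hydrophilic domain/NS3 protease domain noncovalent complex (25 nM final) in 10 mM Tris-HCl pH 8.0, 0.01% Tween 20, with AMC peptide substrate. Fluorescence (ex 340, em 450 nm) change over 15 min, room temperature; percent inhibition fitted to 4-parameter Hill equation.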

Assay [4] is described as follows: Vero cells viability qHTS for Zika virus inhibitors (AID 1347167). Summed up:
(§1)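 To flag cytotoxic protease inhibitors, viability is measured by ATP-dependent luminescence (CellTiter Glo) after cells attached overnight receive compound for 24 to 48 hours in DMEM with 4% FBS.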

The nature of assay [5]: HepG2 cells viability qHTS for Zika virus inhibitors (AID 1347168). Summed up: as §1
Assay [6] addresses N-terminal Xaa-Pro-Lys N-methyltransferase 1 (Homo sapiens) (UniProt Q9BV86). As to the kind of experiment: qHTS Assay for Inhibitors of N-terminal methyltransferase 1 (NTMT1): LOPAC validation of the NTMT1 SAHH-coupled ThioGlo3 Assay (AID 1347143).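 Further: SAH from peptide methylation measured as thiol fluorescence via SAHH coupling and ThioGlo3; nearly all actives have a fitted effect of over 70% in size.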 Summed up:
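In this qHTS pilot against the LOPAC set, 125nM NTMT1 met compounds tested at multiple concentrations, and fluorescence was normalized to background.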

Assay [7] deals with Lysine-specific demethylase 5B (Homo sapiens) (UniProt Q9UGL1). As to the kind of experiment: Optimization screen for KDM5B Histone Demethylases FDH coupled qHTS against the LOPAC library (AID 1347166). An outline of the steps: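 KDM5BDeltaAP (200nM final) in 50mM HEPES pH 7.5, 0.01% Tween-20 was preincubated with compound for 10 min at room temperature. A substrate mix of 12.5uM H3K4Me3, 25uM a-ketoglutarate, ascorbate, Fe2+, NAD+ and formaldehyde dehydrogenase was then added. NADH fluorescence (340/450 nm) was read initially and after 30 min.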
Sequence of Lysine-specific demethylase 5B (Homo sapiens) (Q9UGL1 whole entry, looked up): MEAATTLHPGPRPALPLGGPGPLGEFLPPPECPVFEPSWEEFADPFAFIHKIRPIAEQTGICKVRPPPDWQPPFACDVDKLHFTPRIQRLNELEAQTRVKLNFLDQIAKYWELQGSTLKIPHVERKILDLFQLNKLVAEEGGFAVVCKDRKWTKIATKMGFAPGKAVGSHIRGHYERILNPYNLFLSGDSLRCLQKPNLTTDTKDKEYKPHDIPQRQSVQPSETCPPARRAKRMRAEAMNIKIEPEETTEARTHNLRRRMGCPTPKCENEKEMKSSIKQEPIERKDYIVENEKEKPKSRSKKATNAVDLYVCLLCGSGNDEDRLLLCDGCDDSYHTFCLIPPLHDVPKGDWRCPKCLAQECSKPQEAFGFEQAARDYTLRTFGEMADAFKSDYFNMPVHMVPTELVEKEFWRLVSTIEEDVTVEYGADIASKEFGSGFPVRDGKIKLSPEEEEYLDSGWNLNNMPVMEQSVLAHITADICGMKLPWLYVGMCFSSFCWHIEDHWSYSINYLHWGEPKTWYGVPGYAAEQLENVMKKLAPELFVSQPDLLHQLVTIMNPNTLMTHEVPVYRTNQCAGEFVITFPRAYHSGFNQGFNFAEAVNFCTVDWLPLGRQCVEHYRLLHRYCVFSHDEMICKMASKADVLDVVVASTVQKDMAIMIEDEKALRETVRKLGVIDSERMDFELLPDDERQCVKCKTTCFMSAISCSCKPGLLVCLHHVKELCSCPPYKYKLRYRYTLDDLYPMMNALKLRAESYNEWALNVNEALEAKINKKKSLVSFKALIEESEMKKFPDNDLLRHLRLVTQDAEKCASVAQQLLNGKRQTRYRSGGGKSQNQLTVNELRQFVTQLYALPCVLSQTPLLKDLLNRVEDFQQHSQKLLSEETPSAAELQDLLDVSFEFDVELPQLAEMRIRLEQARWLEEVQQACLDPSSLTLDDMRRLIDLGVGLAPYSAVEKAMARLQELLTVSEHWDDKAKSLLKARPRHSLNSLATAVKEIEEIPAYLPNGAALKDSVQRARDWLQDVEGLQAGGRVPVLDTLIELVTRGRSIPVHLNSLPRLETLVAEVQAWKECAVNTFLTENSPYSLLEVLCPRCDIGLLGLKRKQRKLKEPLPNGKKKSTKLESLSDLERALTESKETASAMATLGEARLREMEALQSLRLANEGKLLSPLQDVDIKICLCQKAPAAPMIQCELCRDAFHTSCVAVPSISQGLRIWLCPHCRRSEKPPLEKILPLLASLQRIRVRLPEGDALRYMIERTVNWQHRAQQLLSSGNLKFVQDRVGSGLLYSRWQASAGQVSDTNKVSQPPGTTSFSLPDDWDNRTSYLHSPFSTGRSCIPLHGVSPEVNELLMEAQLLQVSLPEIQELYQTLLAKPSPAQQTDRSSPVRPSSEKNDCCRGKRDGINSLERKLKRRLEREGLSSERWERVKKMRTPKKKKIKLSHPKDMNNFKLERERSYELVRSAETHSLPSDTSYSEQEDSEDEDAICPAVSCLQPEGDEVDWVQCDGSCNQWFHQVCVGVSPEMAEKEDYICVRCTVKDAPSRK

Assay [8] in a line: qHTS of pediatric cancer cell lines to identify multiple opportunities for drug repurposing: Confirmatory screen for Saos-2 cells (AID 1347127). Further: nearly all actives have a fitted effect of over 60% in size. An outline of the steps:
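Cells (500-1,000/well) in growth media were settled 5 h at 37 degrees C, then given compounds for 48 h. Viability was read as CellTiter-Glo luminescence. Primary runs used MIPE at 11 points (0.78 nM-46 µM) and NPC at 8 points (0.59 nM-46 µM); follow-ups used 11 points.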

In assay [9] the test system is Zika virus NS2B-NS3 protease (unlinked complex). As to the kind of experiment: Primary screen GU Rhodamine qHTS for Zika virus inhibitors: Unlinked NS2B-NS3 protease assay (AID 1347159). Further: nearly all actives have a fitted effect of over 60% in size. An outline of the steps: (§2)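 Unlinked NS2B/NS3, 25 nM; Rhod110 peptide, 1.5 microM; compounds, up to 114 microM. Reaction run 15 min at RT in 10 mM Tris-HCl pH 8.0, 0.01% Tween 20; kinetic fluorescence change fitted with a 4-parameter Hill model.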

For assay [10], the system named is Zika virus NS2B-NS3 protease (linked construct). As to the kind of experiment: Primary screen NINDS Rhodamine qHTS for Zika virus inhibitors (AID 1347160). Further: nearly all actives have a fitted effect of over 55% in size. As to conditions: outcome: dose series up to 57.1 µM. An outline of the steps:
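Single-chain NS2B-NS3 protease, 25 nM, pH 8.0; compounds preincubated 15 min. Activity: Rhodamine110 release from 1.5 microM substrate over 15 min, room temperature, data fitted to 4-parameter Hill.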

A short description of assay [11]: OV-KATE Cancer Cell Toxicity qHTS against the NCATS CANVASS Library (AID 1347345). Summed up:
(§3)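 Viability read-out: CellTiter-Glo luminescence after 72 h compound exposure at 37 °C/5% CO2. Cells plated at 1000/well, 4 h pre-incubation; 11-point titration. Bortezomib served as control.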

Assay [12] can be described thus: HPAF-II Cancer Cell Toxicity qHTS against the NCATS CANVASS Library (AID 1347346). Further: series mostly up to about 38 µM; nearly all actives have a fitted effect of over 55% in size. An outline of the steps:
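First, HPAF-II cells are plated (1000 cells/well) and held 4 h at 37 degrees C. Next, compounds are pin-transferred as an 11-point series. After 72 h, CellTiter-Glo is added and luminescence measured.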

A short description of assay [13]: UWB1.289 Cancer Cell Toxicity qHTS against the NCATS CANVASS Library (AID 1347347). Further: series mostly up to about 38 µM; nearly all actives have a fitted effect of over 60% in size. An outline of the steps:
as §3

Assay [14] is described as follows: OV-SAHO Cancer Cell Toxicity qHTS against the NCATS CANVASS Library (AID 1347348). Further: series mostly up to about 38 µM; nearly all actives have a fitted effect of over 55% in size. Summed up: as §3
A short description of assay [15]: Confirmatory screen GU Rhodamine qHTS for Zika virus inhibitors qHTS (AID 1347157). Further: potency means the concentration at half of the fitted maximal effect; nearly all actives have a fitted effect of over 70% in size. Particulars: purified enzyme assay, Rhodamine110 substrate fluorescence, 15 min. Summed up: as §2
Assay [16] in a line: Confirmatory screen NINDS Rhodamine qHTS for Zika virus inhibitors (AID 1347161). Further: potency means the concentration at half of the fitted maximal effect; nearly all actives have a fitted effect of over 60% in size. Summed up:
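Percent inhibition, normalized to uninhibited and enzyme-free controls, is fitted to a 4-parameter Hill equation. Fluorescence change comes from a 15-min cleavage of 1.5 microM bis-peptide Rhodamine110 substrate by 25 nM linked NS2B-NS3 at room temperature.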

Assay [17] in a line: Tertiary RLuc qRT-PCR qHTS assay for Zika virus inhibitors (AID 1347169). Further: top concentration of the series differs between compounds; nearly all actives have a fitted effect of over 55% in size. An outline of the steps:
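Orthogonal cell-based readout: luminescence measured 1-1.5 hrs after adding live-cell Renilla substrate to Vero cells that had been infected with ZIKV-RLuc (MOI 1-2) post-compound, incubated 48-72 hrs at 37 degrees C.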
(In qPCR the cycle at which signal appears reflects the starting amount.)

Sequence of Furin (Homo sapiens) (P09958 whole entry, looked up): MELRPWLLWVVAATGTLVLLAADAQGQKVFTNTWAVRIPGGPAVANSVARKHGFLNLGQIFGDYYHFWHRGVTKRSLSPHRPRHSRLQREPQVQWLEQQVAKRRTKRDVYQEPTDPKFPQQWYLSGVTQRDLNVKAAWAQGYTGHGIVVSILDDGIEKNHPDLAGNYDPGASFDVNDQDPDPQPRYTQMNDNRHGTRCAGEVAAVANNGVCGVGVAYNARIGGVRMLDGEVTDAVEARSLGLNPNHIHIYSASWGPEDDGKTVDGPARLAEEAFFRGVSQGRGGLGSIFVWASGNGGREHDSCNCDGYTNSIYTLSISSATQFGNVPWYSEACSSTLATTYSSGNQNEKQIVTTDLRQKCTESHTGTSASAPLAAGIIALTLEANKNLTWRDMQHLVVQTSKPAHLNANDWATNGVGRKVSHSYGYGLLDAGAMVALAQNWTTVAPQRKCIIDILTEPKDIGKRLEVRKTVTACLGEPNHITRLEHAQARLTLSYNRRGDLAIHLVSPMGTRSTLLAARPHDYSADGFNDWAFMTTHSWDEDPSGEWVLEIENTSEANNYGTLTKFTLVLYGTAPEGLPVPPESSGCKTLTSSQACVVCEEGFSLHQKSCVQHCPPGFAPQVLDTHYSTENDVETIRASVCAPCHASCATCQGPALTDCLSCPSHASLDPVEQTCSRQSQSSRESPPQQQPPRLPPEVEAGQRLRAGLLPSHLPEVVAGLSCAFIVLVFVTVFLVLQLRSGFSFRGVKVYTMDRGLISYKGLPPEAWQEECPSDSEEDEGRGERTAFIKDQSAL
Sequence of N-terminal Xaa-Pro-Lys N-methyltransferase 1 (Homo sapiens) (Q9BV86 whole entry, looked up): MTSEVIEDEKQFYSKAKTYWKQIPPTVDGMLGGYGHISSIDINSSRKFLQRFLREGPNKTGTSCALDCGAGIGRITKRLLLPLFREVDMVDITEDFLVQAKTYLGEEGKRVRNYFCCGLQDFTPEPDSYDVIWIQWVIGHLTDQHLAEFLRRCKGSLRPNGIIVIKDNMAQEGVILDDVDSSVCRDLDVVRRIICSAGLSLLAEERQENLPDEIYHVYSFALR

Consider `CC(C)=CCN1CC[C@@]2(C)c3cc(O)ccc3C[C@@H]1[C@@H]2C`, for which the molecule was classed as inactive in assay [1], in assay [2], in [4] and in [5]. In assay [3], the Potency result is “inactive”.

Consider `O=C(O)c1nn(Cc2ccc(Cl)cc2Cl)c2ccccc12`, for which the molecule was classed as inactive in [6] and in assay [7]. The Potency result in [3] is “inactive”.

As for `CN1[C@@H]2CC[C@H]1CC(OC(=O)c1cc(Cl)cc(Cl)c1)C2` (stereo partly specified), the Potency result in assay [8] and in assay [3] was “inactive” throughout.

For `Sc1ccccc1Cl`, in assay [3], the Potency result was “inactive”.

Turning to `O=C(N[C@H]1N=C(c2ccccc2F)c2cccc3c2N(CC3)C1=O)c1cc2ccccc2[nH]1`, in assay [3], the Potency result was “inactive”. The molecule was classed as inactive in assay [9] and in assay [10].

On to `O=C(O)CCCCCCNC1c2ccccc2CCc2ccccc21`, for which the Potency entry in [3] was “inactive”. For the same molecule, the call in assay [9] and in [10] was inactive.

Consider `CC(Cc1ccc2c(c1)OCO2)NO` (stereo unspecified), for which, in assay [3], the Potency entry is “inactive”.

Regarding `COP(=O)(OC)OC=C(Cl)Cl`, the Potency result in assay [3] was “inactive”.

For the molecule `C[C@H]1C(=O)O[C@@H]2CCN3CC=C(COC(=O)[C@](C)(O)[C@]1(C)O)[C@H]23`, in assay [3], the Potency entry is “inactive”.

For the molecule `CCCC[N+]1(C)[C@@H]2CC(OC(=O)[C@H](CO)c3ccccc3)C[C@H]1[C@@H]1O[C@@H]12` (stereo partly specified), the Potency entry in assay [3] was “inactive”. The molecule was classed as inactive in [9] and in assay [10].

Consider `CCOC(=O)c1ncn2c1CN(C)C(=O)c1c(I)cccc1-2`, for which the Potency result in assay [3] is “inactive”. In addition, the result in assay [9] and in [10] was inactive.

With `CC[C@H](O)C(C[C@H](C)N(C)C)(c1ccccc1)c1ccccc1`, the Potency entry in assay [3] was “inactive”.

Consider `COP(=S)(OC)Oc1ccc(Sc2ccc(OP(=S)(OC)OC)cc2)cc1`, for which the Potency result in assay [3] was “inactive”.

With `CN1C(=O)CN=C(c2ccccc2)c2cc(Cl)ccc21`, the Potency result in assay [3] was “inactive”.

Consider `CCOC(=O)c1cncn1C(C)c1ccccc1` (stereo unspecified), for which the Potency result in [3] is “inactive”. Besides, the molecule was classed as inactive in assay [9] and in assay [10].

In the case of `O=C(CCl)c1ccc(Cl)cc1Cl`, in [3], the Potency result is “inactive”.

In the case of `CNC(=O)Oc1cccc2ccccc12`, the Potency entry in assay [3] is “inactive”.

For `O=c1n(Cl)c(=O)n(Cl)c(=O)n1Cl`, the Potency result in [3] is “inactive”.

Regarding `CCCCC1C(=O)NC(=O)N(C2CCCCC2)C1=O` (stereo unspecified), the Potency result in assay [3] is “inactive”. In addition, in assay [10], the call was inactive.

Consider `Cc1cccc(Cc2cnc[nH]2)c1C`, for which the Potency entry in assay [3] is “inactive”.

In the case of `CCN(CC)C(C)C(=O)c1ccccc1` (stereo unspecified), the Potency entry in assay [3] is “inactive”.

On to `C[N+]1(C)[C@@H]2CC[C@H]1CC(OC(=O)C(CO)c1ccccc1)C2` (stereo partly specified), for which the Potency result in assay [3] is “inactive”.

Turning to `Cc1ccc(N=CN(C)C=Nc2ccc(C)cc2C)c(C)c1`, in [3], the Potency entry is “inactive”.

Take `C[C@]12C=CC(=O)C=C1CC[C@@H]1[C@@H]2CC[C@@]2(C)[C@H]1CC[C@]2(C)O`: the Potency result in assay [3] is “inactive”.

Consider `CC(C)=C[C@@H]1[C@@H](C(=O)OCc2coc(Cc3ccccc3)c2)C1(C)C`, for which the Potency result in [3] was “inactive”.

For the molecule `C[C@]12CC[C@H](O)CC1=CC[C@@H]1[C@@H]2CC[C@]2(C)C(=O)CC[C@@H]12`, the Potency result in assay [3] was “inactive”. Also, the call in [9] and in assay [10] was inactive.

Regarding `CCOC(=O)NC(O)C(Cl)(Cl)Cl` (stereo unspecified), the Potency entry in assay [3] is “inactive”.

In the case of `CN(C)CCc1c[nH]c2ccccc12`, the Potency entry in assay [3] is “inactive”. Also, the outcome in [10], in [11], in [12], in assay [13] and in assay [14] was inactive.

On to `CC(C)(O)C(Cl)(Cl)Cl`, for which the Potency result in assay [3] is “inactive”.

Consider `Cc1nnc2n1-c1sc(CCc3ccc(CC(C)C)cc3)cc1C(c1ccccc1Cl)=NC2C` (stereo unspecified), for which the Potency in assay [15] and in [16] was 44.1 µM (active) throughout. Besides, the molecule was called inactive in assay [9] and in assay [17].

As to `CN(C)CCc1c[nH]c2cccc(O)c12`, in assay [3], the Potency entry was “inactive”.

For `CCOC(=O)NC(C)(C)Cc1ccc(Cl)cc1`, the Potency entry in assay [3] is “inactive”. The molecule was classed as inactive in assay [9] and in assay [10].

Turning to `COCC(=O)N(c1c(C)cccc1C)C(C)C(=O)OC` (stereo unspecified), in assay [3], the Potency result was “inactive”.

With `c1cc2c(c(N3CCNCC3)c1)OCCO2`, the Potency result in assay [3] was “inactive”.

Turning to `C[C@@H]1CC[C@H]2[C@@H](C)C(=O)O[C@@H]3O[C@@]4(C)CC[C@@H]1[C@]32OO4`, the Potency entry in assay [3] is “inactive”.

On to `CC[C@H]1C[C@H]2[C@@H]3CCC4=CC(=O)CC[C@@H]4[C@H]3CC[C@]2(C)[C@H]1O`, for which, in assay [3], the Potency result was “inactive”. The molecule was called inactive in assay [9] and in [10].

For `CC(Cc1ccccc1)NCCCCl` (stereo unspecified), in assay [3], the Potency result was “inactive”.

`O=C(N[C@@H]1N=C(c2ccccc2F)c2cccc3c2N(CC3)C1=O)c1cc2ccccc2[nH]1`: in assay [3], the Potency result was “inactive”. The molecule was called inactive in [9].

Take `NC(=O)OCCCc1ccccc1`: the Potency entry in assay [3] was “inactive”.

As for `CC(C)[N+](C)(CCC(C(N)=O)(c1ccccc1)c1ccccc1)C(C)C`, the Potency result in assay [3] was “inactive”.

On to `CC(C)(C)OC(=O)c1ncn2c1[C@@H]1CCCN1C(=O)c1c(Br)cccc1-2`, for which the Potency entry in assay [3] was “inactive”.

For `CCCOC(=O)Cc1ccc(OCC(=O)N(CC)CC)c(OC)c1`, in [3], the Potency result was “inactive”. Also, the call in assay [9] was inactive.
